Compounds without any hit were thinned out: in the full panel of roughly 79,000, 15% have a hit. The source made the active and inactive calls. No stated cut-off is given here; in the data, active means growth inhibition above about 70%; inactive means the rest.
What was measured:
[1] = NCI Yeast Anticancer Drug Screen. Data for the rad52 strain (AID 147);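 further: 0% = growth of vehicle-treated control cultures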; conditions: S. cerevisiae rad52 mutant growth inhibition, hits give high values
Procedure, shortened: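 Measured: yeast growth inhibition. System: strain with a defined DNA damage repair alteration. Reference: vehicle-treated control cultures.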

[2] = NCI Yeast Anticancer Drug Screen. Data for the wt1 strain (AID 149);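 further: 0% = growth of vehicle-treated wt1 cultures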; conditions: S. cerevisiae wt1 strain (SPY 50644) growth inhibition, hits give high values
Procedure, shortened: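 wt1 yeast, compound-treated; % growth inhibition vs vehicle control.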

[3] = NCI Yeast Anticancer Drug Screen. Data for the rad50EPP+ strain (AID 151);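 further: 0% = growth of vehicle-treated control cultures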; conditions: S. cerevisiae rad50 mutant strain, hits give high values
Procedure, shortened: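 One strain with a rad50 alteration (rad50EPP+) was compound-treated, its growth then compared to that of vehicle controls.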

[4] = NCI Yeast Anticancer Drug Screen. Data for the mgt1 strain (AID 153); conditions: S. cerevisiae mgt1 mutant growth inhibition, hits give high values
Procedure, shortened: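 After exposure of the mgt1 yeast mutant to compound, growth was measured and reported as inhibition compared with vehicle controls.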

[5] = NCI Yeast Anticancer Drug Screen. Data for the rad50 strain (AID 155);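 further: 0% = growth of vehicle-only cultures of the same strain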; conditions: S. cerevisiae rad50 strain growth inhibition, hits give high values
Procedure, shortened: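 Genetically altered yeast (DNA repair pathway); compound treatment; growth inhibition vs vehicle ctrl.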

[6] = NCI Yeast Anticancer Drug Screen. Data for the mec2-1 strain (AID 157); conditions: S. cerevisiae mec2-1 strain, hits give high values
Procedure, shortened: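 Test agents were screened against the mec2-1 yeast strain, with defined DNA repair or cell cycle alteration. Growth was scored as inhibition against vehicle-only controls.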

[7] = NCI Yeast Anticancer Drug Screen. Data for the rad14 strain (AID 159);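 further: 0% = growth of vehicle-treated control cultures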; conditions: S. cerevisiae rad14 strain growth inhibition, hits give high values
Procedure, shortened: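 Test compounds were applied to a repair-deficient yeast strain. Its growth was then compared with that of cultures given vehicle alone, and inhibition was expressed relative to those controls.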

[8] = NCI Yeast Anticancer Drug Screen. Data for the sgs1 mgt1 strain (AID 161);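 further: 0% = growth of cultures given vehicle only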; conditions: S. cerevisiae sgs1 mgt1 strain, hits give high values
Procedure, shortened: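 Test agents were incubated with a DNA-repair-mutant yeast strain. Growth was then read and compared against vehicle-treated controls.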

[9] = NCI Yeast Anticancer Drug Screen. Data for the CLN2oe strain (AID 163);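 further: 0% = growth of vehicle-only control cultures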; conditions: S. cerevisiae CLN2oe strain, hits give high values
Procedure, shortened: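 Here, growth inhibition in a cell-cycle-altered yeast strain after compound exposure was quantified against vehicle control growth.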

[10] = NCI Yeast Anticancer Drug Screen. Data for the cln2 rad14 strain (AID 165);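 further: 0% = growth equal to vehicle treated cultures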; conditions: S. cerevisiae cln2 rad14 strain, hits give high values
Procedure, shortened: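 Growth of compound-exposed yeast (cln2 rad14 genotype) measured and expressed as inhibition relative to vehicle.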

[11] = NCI Yeast Anticancer Drug Screen. Data for the bub3 strain (AID 167); conditions: S. cerevisiae bub3 mutant strain, hits give high values
Procedure, shortened: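 Yeast carrying a defined mutation is treated with each compound, and growth is compared with that of vehicle-exposed cells to give inhibition.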

[12] = NCI Yeast Anticancer Drug Screen. Data for the mlh1 strain (AID 171);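 further: 0% = growth of vehicle-treated control cultures of the same strain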; conditions: S. cerevisiae mlh1 strain growth inhibition, hits give high values
Procedure, shortened: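 Here the genetically defined yeast mutant is grown with each compound, and the extent to which its growth falls below that of vehicle-exposed cells is reported.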

[13] = NCI Yeast Anticancer Drug Screen. Data for the sgs1 strain (AID 173);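 further: 0% = growth of vehicle-only control cultures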; conditions: S. cerevisiae sgs1 mutant, hits give high values
Procedure, shortened: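 Relative growth inhibition, referenced to vehicle, was determined in a yeast strain with a defined alteration affecting DNA damage repair or cell cycle control after compound exposure.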

[14] = NCI Yeast Anticancer Drug Screen. Data for the rad18 strain (AID 177); conditions: S. cerevisiae rad18 mutant growth inhibition, hits give high values
Procedure, shortened: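 Screen uses a yeast strain with a defined lesion in DNA damage repair; compound effect is read as loss of growth compared to untreated vehicle cultures.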

[15] = at 5.0 µM (retest, dose inferred, filed as 0.5)
[16] = at 50.0 µM (retest, dose inferred, filed as 5.0)

Measured: growth inhibition

CN(C)/C(=N/C(=S)Nc1ccccc1)SCc1ccccc1
inactive: [1]; at 1.2 µM -3% | [1]; at 3.7 µM -4% | [1]; at 11.0 µM -2% | [1]; at 33.0 µM 6% | [1]; at 100.0 µM 12% | [2]; at 1.2 µM -2% | [2]; at 3.7 µM -3% | [2]; at 11.0 µM 0% | [2]; at 33.0 µM 6% | [2]; at 100.0 µM 6% | [3]; at 1.2 µM 0% | [3]; at 3.7 µM 1% | [3]; at 11.0 µM -5% | [3]; at 33.0 µM 1% | [3]; at 100.0 µM 13% | [4]; at 1.2 µM 1% | [4]; at 3.7 µM 2% | [4]; at 11.0 µM 4% | [4]; at 33.0 µM 11% | [4]; at 100.0 µM 16% | [5]; at 1.2 µM -5% | [5]; at 3.7 µM -5% | [5]; [15] -7% | [5]; at 11.0 µM -7% | [5]; at 33.0 µM 8% | [5]; at 100.0 µM 10% | [6]; at 1.2 µM -5% | [6]; at 3.7 µM -5% | [6]; [15] -1% | [6]; at 11.0 µM -4% | [6]; at 33.0 µM 10% | [6]; at 100.0 µM 16% | [7]; at 1.2 µM -4% | [7]; at 3.7 µM -5% | [7]; at 11.0 µM -2% | [7]; at 33.0 µM 13% | [7]; at 100.0 µM 18% | [8]; [15] 11% | [9]; at 1.2 µM -8% | [9]; at 3.7 µM -11% | [9]; at 11.0 µM -13% | [9]; at 33.0 µM -6% | [9]; at 100.0 µM -1% | [10]; [15] -15% | [10]; [16] 44% | [11]; at 1.2 µM -4% | [11]; at 3.7 µM -2% | [11]; [15] 6% | [11]; at 11.0 µM 3% | [11]; at 33.0 µM 8% | [11]; at 100.0 µM 14% | [12]; at 1.2 µM -2% | [12]; at 3.7 µM 0% | [12]; at 11.0 µM 3% | [12]; at 33.0 µM 11% | [12]; at 100.0 µM 20% | [13]; at 1.2 µM -3% | [13]; at 3.7 µM 0% | [13]; at 11.0 µM 7% | [13]; at 33.0 µM 25% | [13]; at 100.0 µM 30% | [14]; at 1.2 µM -4% | [14]; at 3.7 µM -1% | [14]; at 11.0 µM 1% | [14]; at 33.0 µM 16% | [14]; at 100.0 µM 24%
active: [5]; [16] 70% | [5]; at 50.0 µM 99.2% | [6]; [16] 76% | [6]; at 50.0 µM 99.7% | [8]; [16] 91% | [8]; at 50.0 µM 99% | [10]; at 50.0 µM 98.8% | [11]; [16] 86% | [11]; at 50.0 µM 99.5%
